Laboratory results as given in PubChem BioAssay (EPA / NIEHS).
Inconclusive results are not listed. Calls of active or inactive are those of the source. How the source made its calls: active means hit-call score of the fitted dose curve at least 0.9, where 1 is the maximum; inconclusive means response in the unintended direction; inactive means score below 0.9.

Key:
[1] = Tanguay_ZF_120hpf_SNOU_legacy: (Legacy) Oregon State University Tanguay Lab 120 Hour Post-fertilization zebrafish Assay for Snout Malformation (AID 2283637)
Method in brief: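 Binary brightfield scoring of snout malformation at 120 hpf. Dechorionated 5D wild-type embryos, one per well, static exposure from 6 hpf at 28C, sealed and dark; final DMSO 0.64% (vol/vol), DMSO as baseline; 5uM trimethyltin chloride positive control.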

[2] = Tanguay_ZF_120hpf_JAW_legacy: (Legacy) Oregon State University Tanguay Lab 120 Hour Post-fertilization zebrafish Assay for Jaw Malformation (AID 2283638);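 on AC50: active means more embryos with jaw malformation than DMSO controls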
Method in brief: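 Steps: dechorionate 4 hpf embryos (pronase); plate 1/well at 6 hpf; add test chemical, 0.64% DMSO final; seal, cover, hold at 28C statically to 120 hpf; score jaw defect presence/absence microscopically. Dead embryos not scored.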

[3] = Tanguay_ZF_120hpf_OTIC_legacy: (Legacy) Oregon State University Tanguay Lab 120 Hour Post-fertilization zebrafish Assay for Otic Vesicle Malformation (AID 2283639)
Method in brief: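 Wild-type zebrafish larvae, whole-embryo exposure from early stage to 120 hpf at 28C. Binary brightfield scoring of otic vesicle morphology, fitted in the positive direction against the DMSO baseline.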

[4] = Tanguay_ZF_120hpf_PE_legacy: (Legacy) Oregon State University Tanguay Lab 120 Hour Post-fertilization zebrafish Assay for Pericardial Edema (AID 2283640);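 on AC50: potency for increased incidence of pericardial edema versus DMSO baseline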
Method in brief: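 Embryos from wild-type 5D adults were staged, then dosed in 0.64% DMSO. They were kept sealed in the dark at 28C until 120 hpf. Pericardial edema was then recorded as present or absent.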

[5] = Tanguay_ZF_120hpf_BRAI_legacy: (Legacy) Oregon State University Tanguay Lab 120 Hour Post-fertilization zebrafish Assay for Brain Malformation (AID 2283641)
Method in brief: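 Wild-type 5D larvae, static waterborne exposure to 120 hpf, 28C, 0.64% v/v DMSO. Brightfield scoring of brain defects, binary; dead embryos excluded. Positive ctrl 5uM trimethyltin chloride.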

[6] = Tanguay_ZF_120hpf_SOMI_legacy: (Legacy) Oregon State University Tanguay Lab 120 Hour Post-fertilization zebrafish Assay for Somite Malformation (AID 2283647)
Method in brief: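 Read-out: presence or absence of somite malformation in 120 hpf larvae, gain-of-signal relative to DMSO baseline. Embryos lacked chorion (pronase, 4 hpf) and were exposed statically from 6 hpf at 28C; dead larvae not scored.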

[7] = Tanguay_ZF_120hpf_PFIN_legacy: (Legacy) Oregon State University Tanguay Lab 120 Hour Post-fertilization zebrafish Assay for Pectoral Fin Malformation (AID 2283648);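 further: each larva judged yes or no for fin defect by brightfield with dead larvae skipped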
Method in brief: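 Binary pectoral fin malformation call at 120 hpf by brightfield microscopy; 5D wild-type zebrafish, chorion removed at 4 hpf, one embryo per well from 6 hpf, static exposure at 28C; DMSO (0.64% final) as baseline.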

[8] = Tanguay_ZF_120hpf_CFIN_legacy: (Legacy) Oregon State University Tanguay Lab 120 Hour Post-fertilization zebrafish Assay for Caudal Fin Malformation (AID 2283649)
Method in brief: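 Binary presence or absence of caudal fin malformation at 120 hpf, read by brightfield microscopy, with DMSO as baseline. Larvae came from 5D wild-type embryos exposed statically from 6 hpf at 28C after pronase dechorionation.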

[9] = Tanguay_ZF_120hpf_PIG_legacy: (Legacy) Oregon State University Tanguay Lab 120 Hour Post-fertilization zebrafish Assay for Pigmentation Malformation (AID 2283650);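 further: dechorionated Tropical 5D zebrafish embryos exposed singly from 6 to 120 hpf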
Method in brief: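 Brightfield scoring of pigmentation malformation at 120 hpf, recorded as binary present/absent per larva. Exposure: dechorionated 5D wild-type embryos, one per well, static from 6 hpf at 28C, final DMSO 0.64% (vol/vol). Dead embryos not scored.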

[10] = Tanguay_ZF_120hpf_CIRC_legacy: (Legacy) Oregon State University Tanguay Lab 120 Hour Post-fertilization zebrafish Assay for Circulatory Malformation (AID 2283651)
Method in brief: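 Binary circulatory-malformation call at 120 hpf via brightfield imaging, relative to DMSO controls. Embryos (5D strain, chorion removed) received static, light-shielded exposure at 28C.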

[11] = Tanguay_ZF_120hpf_SWIM_legacy: (Legacy) Oregon State University Tanguay Lab 120 Hour Post-fertilization zebrafish Assay for Swim Bladder Malformation (AID 2283654);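 further: swim bladder malformation in each larva scored yes or no under brightfield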
Method in brief: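 Tropical 5D embryos dechorionated at 4 hpf; 1 embryo/well from 6 hpf; static, sealed, dark exposure at 28C until 120 hpf; final DMSO 0.64%; 5uM trimethyltin chloride positive control; swim bladder defect recorded yes/no; dead embryos not scored.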

[12] = Tanguay_ZF_120hpf_TRUN_legacy: (Legacy) Oregon State University Tanguay Lab 120 Hour Post-fertilization zebrafish Assay for Truncated Body (AID 2283655)
Method in brief: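 Truncated body is recorded as a binary endpoint at 120 hpf by brightfield imaging of wild-type 5D larvae. Exposure runs statically from 6 hpf at 28C with 0.64% DMSO; embryos dying earlier are not scored.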

[13] = Tanguay_ZF_120hpf_NC_legacy: (Legacy) Oregon State University Tanguay Lab 120 Hour Post-fertilization zebrafish Assay for Notochord and Tail Malformation (AID 2283656)
Method in brief: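 Binary notochord-distortion calls, made by brightfield inspection, form the read-out; activity is fitted in the positive direction against DMSO. Exposure ran statically from 6 to 120 hpf at 28C with 0.64% DMSO.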

[14] = tested on: Thyroperoxidase (TPO), gene 54314; assay: CCTE_Simmons_AUR_rTPO: CCTE's Amplex UltraRed Assay for Thyroperoxidase (TPO) Inhibition, Simmons Lab (AID 2283662);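 on AC50: potency for loss of signal meaning inhibition of peroxidase activity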
Method in brief: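 Rat thyroid microsomal TPO + 25 uM AUR in 200 mM K phosphate; cpd 5 nM–87.5 uM [final], 8 conc, 0.5% DMSO; 300 uM H2O2 starts rxn; 37C dark 30 min; endpoint FI 544/590 nm; n=3.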

[15] = CCTE_Simmons_CellTiterGLO_HEK293T: Viability Assessment in CCTE's Assays for Thyroperoxidase (TPO) Inhibition, Simmons Lab (AID 2283665);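 on AC50: cells exposed to compound for 24 h before readout; actives reduce ATP signal below DMSO vehicle meaning cytotoxicity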
Method in brief: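 ATP depletion measured in HEK293T cells after 24 h dosing (8 concentrations, 5 nM–87.5 uM final; DMSO 0.5%) using CellTiter-Glo luminescence; curves fit for loss of signal against DMSO baseline.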

[16] = Tanguay_ZF_120hpf_TR_legacy: (Legacy) Oregon State University Tanguay Lab 120 Hour Post-fertilization zebrafish Assay for Touch Response (AID 2283667)
Method in brief: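 Binary touch-response call at 120 hpf, analysed as gain of signal versus DMSO baseline. Wild-type 5D larvae, static exposure at 28C, 0.64% DMSO final; 5uM trimethyltin chloride as positive control.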

Measured: AC50

O=P(OC(CCl)CCl)(OC(CCl)CCl)OC(CCl)CCl
inactive: [10] | [13] | [14] | [15]
active: [1] 25.9 µM | [2] 36.3 µM | [3] 34.7 µM | [4] 28.2 µM | [5] 31.7 µM | [6] 9.13 µM | [7] 40.3 µM | [8] 30 µM | [9] 33.9 µM | [11] 25.9 µM | [12] 36.2 µM

COC(=O)c1ccccc1O
inactive: [1] | [2] | [3] | [4] | [5] | [6] | [7] | [8] | [9] | [10] | [12] | [13] | [16]

O=c1[nH]c2ccc(S(=O)CCN3CCC(Cc4ccc(F)cc4)CC3)cc2o1 (stereo unspecified)
inactive: [1] | [2] | [3] | [4] | [5] | [6] | [7] | [8] | [9] | [10] | [12]

Cn1c(=O)c2c(ncn2C)n(C)c1=O
inactive: [1] | [2] | [3] | [4] | [5] | [6] | [7] | [8] | [9] | [10] | [11] | [12] | [13] | [16]

Cn1c(=O)cc(Oc2ccc(F)cc2F)c2cnc(NCC(C)(C)O)nc21
inactive: [1] | [2] | [3] | [5] | [6] | [7] | [8] | [9] | [10] | [11] | [12] | [13] | [16]
active: [4] 10.3 µM

On1ccccc1=S
active: [1] 0.206 µM | [4] 0.0293 µM | [11] 0.0615 µM | [13] 0.561 µM | [14] 17.5 µM
inactive: [2] | [3] | [5] | [6] | [7] | [8] | [9] | [10] | [12] | [15] | [16]

CC/C(=C\C(=N/O)C(N)=O)C(C)[N+](=O)[O-] (stereo unspecified)
inactive: [1] | [2] | [3] | [4] | [5] | [6] | [7] | [8] | [9] | [10] | [11] | [12] | [13] | [15] | [16]
active: [14] 26.3 µM

C[C@](N)(Cc1ccc(O)c(O)c1)C(=O)O
inactive: [1] | [2] | [3] | [4] | [5] | [6] | [7] | [8] | [9] | [10] | [11] | [12] | [13] | [16]
active: [14] 0.696 µM | [15] 39.8 µM

Oc1ccc2c(c1)-c1ccccc1C2
inactive: [3] | [5] | [10] | [12] | [13]
active: [1] 39.3 µM | [2] 37.7 µM | [4] 34.5 µM | [6] 49.1 µM | [7] 36 µM | [8] 35.1 µM | [9] 41 µM | [14] 10.6 µM | [15] 60.1 µM | [16] 32.1 µM

O=C(OC[C@H]1O[C@@H](OC(=O)c2cc(O)c(O)c(OC(=O)c3cc(O)c(O)c(O)c3)c2)[C@H](OC(=O)c2cc(O)c(O)c(OC(=O)c3cc(O)c(O)c(O)c3)c2)[C@@H](OC(=O)c2cc(O)c(O)c(OC(=O)c3cc(O)c(O)c(O)c3)c2)[C@@H]1OC(=O)c1cc(O)c(O)c(OC(=O)c2cc(O)c(O)c(O)c2)c1)c1cc(O)c(O)c(OC(=O)c2cc(O)c(O)c(O)c2)c1
inactive: [1] | [2] | [3] | [4] | [5] | [6] | [7] | [8] | [9] | [10] | [12] | [13] | [16]
active: [14] 1.03 µM | [15] 1.41 µM

CC[C@H]1OC(=O)[C@H](C)[C@@H](O[C@H]2C[C@@](C)(OC)[C@@H](O)[C@H](C)O2)[C@H](C)[C@@H](O[C@@H]2O[C@H](C)C[C@H](N(C)C)[C@H]2O)[C@](C)(O)C[C@@H](C)C(=O)[C@H](C)[C@@H](O)[C@]1(C)O
inactive: [1] | [2] | [3] | [4] | [5] | [6] | [7] | [8] | [9] | [10] | [12] | [13]

CC(C)CCCCCCCOC(=O)CCCCC(=O)OCCCCCCCC(C)C
inactive: [1] | [2] | [3] | [4] | [5] | [6] | [7] | [8] | [9] | [10] | [12] | [13] | [16]

COc1ccc(-n2nc(C(F)F)cc2-c2ccc(S(C)=O)cc2)cc1 (stereo unspecified)
active: [1] 40.4 µM | [2] 46.7 µM | [4] 37.7 µM | [5] 40.4 µM | [7] 48.1 µM | [8] 12.8 µM | [16] 38.2 µM
inactive: [3] | [6] | [9] | [10] | [11] | [12] | [13]

Cc1ccc(O)cc1
inactive: [1] | [2] | [3] | [4] | [5] | [7] | [9] | [10] | [12] | [13] | [16]

O=C(NS(=O)(=O)/C=C/c1ccccc1)c1ccc(F)cc1Cl
inactive: [1] | [2] | [3] | [4] | [5] | [8] | [9] | [12] | [13] | [16]

CCCCCCc1ccc(O)cc1O
active: [14] 0.00854 µM | [15] 21.3 µM
inactive: [1] | [2] | [3] | [4] | [5] | [7] | [9] | [10] | [12] | [13] | [16]

CCCC(=O)OCC
inactive: [1] | [2] | [3] | [4] | [5] | [6] | [7] | [8] | [9] | [10] | [12] | [13] | [16]
